Measured values reported in the supplement of paper PMC13380429.
Values without a mark were called inactive.

system: Vero E6 infected with SARS-CoV-2; assay: SARS-CoV-2 infection rate relative to infected DMSO; higher = more infection, active = 60 or less; settings: 24 h

SMILES	SARS-CoV-2 infection rate
CN(C)C/C=C/C(=O)Nc1ccc(C(=O)Nc2cccc(Nc3ncc(Cl)c(-c4c[nH]c5ccccc45)n3)c2)cc1 (10 µM)	94%
O=C(CCc1ccc(O)cc1)c1c(O)cc(O)cc1O [phloretin] (10 µM)	104%
CNCCN(C)Cc1c[nH]nc1-c1ccc(O[C@H]2C[C@H](OCCC3CCOCC3)C2)cc1 (10 µM)	108%
Cc1cnc(Nc2ccc(OCCN3CCCC3)cc2)nc1Nc1cccc(S(=O)(=O)NC(C)(C)C)c1 [fedratinib] (0.833333 µM)	99.5%
COC(=O)[C@@H](N)CS [mecysteine] (10 µM)	112%
CCC(Cc1c(I)cc(I)c(N)c1I)C(=O)O (stereo unspecified) [iopanic-acid] (10 µM)	116%
COc1c(OCCCN2CCOCC2)ccc2c1N=C(NC(=O)c1cnc(N)nc1)N1CCN=C21 [copanlisib] (0.833333 µM)	34% (active)
CC(=O)N(CC(O)CN(C(C)=O)c1c(I)c(C(=O)NCC(O)CO)c(I)c(C(=O)NCC(O)CO)c1I)c1c(I)c(C(=O)NCC(O)CO)c(I)c(C(=O)NCC(O)CO)c1I (stereo unspecified) [iodixanol] (10 µM)	114%
CO[C@@H]1COCC[C@@H]1N[C@@H]1CC[C@@](C(=O)N2CCc3ncc(C(F)(F)F)cc3C2)(C(C)C)C1 (10 µM)	113%
OC[C@@H](O)[C@@H](O)CO [erythritol] (10 µM)	87.5%
OC(c1ccc(-c2ccc(CN3CCN(Cc4ccncc4)CC3)cc2)c(F)c1)(C(F)(F)F)C(F)(F)F (10 µM)	104%
